The record followed here is ChEMBL document CHEMBL3988442, “University of Dundee, Small-Polar-MMV Screening Library” (2021).

Holding throughout (set-up): scale not given: direction of the effect not stated beside the values
The target in assay [1] is Protein translocase subunit SecA (Escherichia coli (strain K12)) (UniProt P10408). Put plainly: Assay to Identify E. coli SecA ATPase Inhibitors. Format: functional. The following applies: 30 µM.
For assay [2], the target named is T1, Ubiquitin-activating enzyme e1, putative (Leishmania donovani (strain BPK282A1)) (UniProt E9BSI1).
T1 sequence (whole entry): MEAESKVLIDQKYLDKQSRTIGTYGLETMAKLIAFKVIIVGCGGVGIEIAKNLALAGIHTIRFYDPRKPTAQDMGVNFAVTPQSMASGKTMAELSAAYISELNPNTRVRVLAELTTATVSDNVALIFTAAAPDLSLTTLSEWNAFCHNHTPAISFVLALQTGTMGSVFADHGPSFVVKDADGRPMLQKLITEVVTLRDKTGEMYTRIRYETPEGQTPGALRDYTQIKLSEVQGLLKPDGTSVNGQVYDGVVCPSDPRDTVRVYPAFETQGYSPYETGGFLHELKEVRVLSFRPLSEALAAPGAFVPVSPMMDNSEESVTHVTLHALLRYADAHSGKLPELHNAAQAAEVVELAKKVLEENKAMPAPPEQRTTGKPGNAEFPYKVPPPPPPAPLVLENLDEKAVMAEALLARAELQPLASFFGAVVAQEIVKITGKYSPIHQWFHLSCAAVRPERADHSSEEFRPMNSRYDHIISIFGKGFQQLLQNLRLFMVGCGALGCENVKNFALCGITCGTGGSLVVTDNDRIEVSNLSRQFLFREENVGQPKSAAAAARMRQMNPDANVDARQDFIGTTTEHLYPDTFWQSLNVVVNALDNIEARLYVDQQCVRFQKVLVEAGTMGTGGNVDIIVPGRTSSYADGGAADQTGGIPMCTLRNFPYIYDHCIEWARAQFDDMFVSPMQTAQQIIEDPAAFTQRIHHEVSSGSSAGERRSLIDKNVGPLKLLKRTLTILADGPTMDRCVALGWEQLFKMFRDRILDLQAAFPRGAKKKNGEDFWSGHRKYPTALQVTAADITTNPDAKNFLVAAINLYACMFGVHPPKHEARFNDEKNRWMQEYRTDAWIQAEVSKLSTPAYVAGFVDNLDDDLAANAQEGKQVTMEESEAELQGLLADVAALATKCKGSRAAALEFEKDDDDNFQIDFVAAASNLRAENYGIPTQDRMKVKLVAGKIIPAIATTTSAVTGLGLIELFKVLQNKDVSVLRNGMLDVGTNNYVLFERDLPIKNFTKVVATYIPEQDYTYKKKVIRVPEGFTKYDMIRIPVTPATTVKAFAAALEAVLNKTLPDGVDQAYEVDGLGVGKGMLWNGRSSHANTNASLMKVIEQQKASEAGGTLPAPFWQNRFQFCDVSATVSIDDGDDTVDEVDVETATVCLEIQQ
In words: Leishmania donovani Ubiquitin Activating Enzyme (LdE1). Format: functional. The following applies: 30 µM.

The target in assay [3] is AMP-activated protein kinase, AMPK (Homo sapiens) (UniProt P54646+O43741+P54619+Q9UGJ0+Q9Y478+Q13131+Q9UGI9). In words: AMP-dependent Kinase enzyme assay. An in vitro enzyme assay that detects ADP turnover that is directly proportional to AMPK activity. This uses naive AMPK that is activated during the assay with MK-8722. The following applies: 30 µM. Format: functional.

In assay [4] the target is Sialic acid-binding Ig-like lectin 9 (Homo sapiens) (UniProt Q9Y336). Put plainly: Hs-Siglec9 ALPHAscreen SOP 20170721. The following applies: 10 µM.
Sialic acid-binding Ig-like lectin 9 (Homo sapiens), sequence (Q9Y336 whole entry): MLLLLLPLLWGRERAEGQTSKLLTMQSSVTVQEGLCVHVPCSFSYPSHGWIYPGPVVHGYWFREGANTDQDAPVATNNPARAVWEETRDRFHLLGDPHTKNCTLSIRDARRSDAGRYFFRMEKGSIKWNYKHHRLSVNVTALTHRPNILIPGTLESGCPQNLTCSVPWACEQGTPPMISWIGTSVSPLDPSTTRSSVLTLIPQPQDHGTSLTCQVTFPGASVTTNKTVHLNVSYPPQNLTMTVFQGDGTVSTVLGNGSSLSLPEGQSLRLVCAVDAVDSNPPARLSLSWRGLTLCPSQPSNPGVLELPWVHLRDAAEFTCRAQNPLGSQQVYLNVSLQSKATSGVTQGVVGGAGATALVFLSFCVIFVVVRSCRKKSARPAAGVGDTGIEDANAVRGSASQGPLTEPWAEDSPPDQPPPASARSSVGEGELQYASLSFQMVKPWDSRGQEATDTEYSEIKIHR
The test system of another assay is Trypanosoma cruzi. In words: Trypanosoma cruzi phosphomannomutase and mannose-1-phosphate guanylyltransferase assay. Format: functional. The following applies: 10 µM.
The target in assay [5] is T2, Arginase-2, mitochondrial (Homo sapiens) (UniProt P78540).
T2 sequence (whole entry): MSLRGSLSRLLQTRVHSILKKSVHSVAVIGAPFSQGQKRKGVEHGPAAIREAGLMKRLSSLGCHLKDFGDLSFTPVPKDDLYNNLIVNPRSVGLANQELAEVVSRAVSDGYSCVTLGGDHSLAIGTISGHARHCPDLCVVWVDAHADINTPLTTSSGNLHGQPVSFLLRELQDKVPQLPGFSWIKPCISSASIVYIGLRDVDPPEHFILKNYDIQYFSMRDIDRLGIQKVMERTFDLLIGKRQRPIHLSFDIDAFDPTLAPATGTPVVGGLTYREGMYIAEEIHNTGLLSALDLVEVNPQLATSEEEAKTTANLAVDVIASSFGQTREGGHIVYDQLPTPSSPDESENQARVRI
Put plainly: in vitro enzyme assay to detect the production of urea directly proportional to the activity of Arginase II. Also: in the data most compounds retested in dose-response had high values. Format: functional. The following applies: 33.3 µM.

The target of assay [6] is T3, Proteasome subunit beta (Trypanosoma cruzi) (UniProt O96673).
T3 sequence (whole entry): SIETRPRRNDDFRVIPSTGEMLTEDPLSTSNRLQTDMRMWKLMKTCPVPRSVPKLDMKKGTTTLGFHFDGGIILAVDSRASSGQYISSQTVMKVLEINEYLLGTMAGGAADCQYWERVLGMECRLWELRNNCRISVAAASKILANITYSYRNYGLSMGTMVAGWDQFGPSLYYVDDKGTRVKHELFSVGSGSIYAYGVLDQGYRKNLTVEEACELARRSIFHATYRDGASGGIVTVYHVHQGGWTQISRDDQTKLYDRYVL
Put plainly: Trypanosoma cruzi proteasome chymotrypsin-like activity (TcProtChymo) assay. Also: in the data most compounds retested in dose-response had high values. Format: functional. The following applies: 9.37 µM.

The species named for another assay is Homo sapiens. Put plainly: To identify inhibition of the IFN signalling (Jak-Stat) pathway via expression of an eGFP reporter gene under the control of an IFN-stimulated response element (ISRE) containing MxA promoter. Format: functional. Particulars: 30 µM. A general note: Reporter assays use an easily measured gene product as a stand-in for the process of interest.

For assay [7], the target named is T4, Tyrosyl-tRNA synthetase, putative (Trypanosoma cruzi (strain CL Brener)) (UniProt Q4DSP6).
T4 sequence (whole entry): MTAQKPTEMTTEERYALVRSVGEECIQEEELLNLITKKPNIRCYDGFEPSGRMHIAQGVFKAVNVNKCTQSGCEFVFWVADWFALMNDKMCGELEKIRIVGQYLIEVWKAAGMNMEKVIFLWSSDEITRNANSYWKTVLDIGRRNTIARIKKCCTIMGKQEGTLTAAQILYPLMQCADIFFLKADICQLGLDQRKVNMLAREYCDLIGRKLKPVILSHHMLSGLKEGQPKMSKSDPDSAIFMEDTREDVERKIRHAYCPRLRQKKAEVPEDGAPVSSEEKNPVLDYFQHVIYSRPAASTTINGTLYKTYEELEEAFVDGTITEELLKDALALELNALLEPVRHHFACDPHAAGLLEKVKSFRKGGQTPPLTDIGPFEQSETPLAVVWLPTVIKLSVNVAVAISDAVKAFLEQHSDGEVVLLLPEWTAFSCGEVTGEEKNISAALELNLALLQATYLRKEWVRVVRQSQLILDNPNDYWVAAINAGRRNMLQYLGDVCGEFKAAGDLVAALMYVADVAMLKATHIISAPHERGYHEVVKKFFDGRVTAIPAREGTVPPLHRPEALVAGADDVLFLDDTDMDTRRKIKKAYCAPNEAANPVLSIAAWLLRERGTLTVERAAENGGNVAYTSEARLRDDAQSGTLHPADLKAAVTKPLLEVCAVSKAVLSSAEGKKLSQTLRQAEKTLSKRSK
Put plainly: Trypanosoma cruzi tyrosyl tRNA synthetase (TcYRS) _High Tyrosine SOP. Also: in the data most compounds retested in dose-response had high values. Format: functional. The following applies: 30 µM.

Assay [8] deals with T4, Tyrosyl-tRNA synthetase, putative (Trypanosoma cruzi (strain CL Brener)). In words: Trypanosoma cruzi tyrosyl tRNA synthetase (TcYRS) SOP. Format: functional. The following applies: 30 µM.
In assay [9] the target is Chromo domain-containing protein 1 (Saccharomyces cerevisiae (strain ATCC 204508 / S288c) (Baker's yeast)) (UniProt P32657). In words: ScCHD-1 Enzyme Inhibition Assay. Also: in the data most compounds retested in dose-response had high values. Format: functional. The following applies: 30 µM.
Chromo domain-containing protein 1 (Saccharomyces cerevisiae (strain ATCC 204508 / S288c) (Baker's yeast)), sequence (P32657 whole entry, the tested form may be a part): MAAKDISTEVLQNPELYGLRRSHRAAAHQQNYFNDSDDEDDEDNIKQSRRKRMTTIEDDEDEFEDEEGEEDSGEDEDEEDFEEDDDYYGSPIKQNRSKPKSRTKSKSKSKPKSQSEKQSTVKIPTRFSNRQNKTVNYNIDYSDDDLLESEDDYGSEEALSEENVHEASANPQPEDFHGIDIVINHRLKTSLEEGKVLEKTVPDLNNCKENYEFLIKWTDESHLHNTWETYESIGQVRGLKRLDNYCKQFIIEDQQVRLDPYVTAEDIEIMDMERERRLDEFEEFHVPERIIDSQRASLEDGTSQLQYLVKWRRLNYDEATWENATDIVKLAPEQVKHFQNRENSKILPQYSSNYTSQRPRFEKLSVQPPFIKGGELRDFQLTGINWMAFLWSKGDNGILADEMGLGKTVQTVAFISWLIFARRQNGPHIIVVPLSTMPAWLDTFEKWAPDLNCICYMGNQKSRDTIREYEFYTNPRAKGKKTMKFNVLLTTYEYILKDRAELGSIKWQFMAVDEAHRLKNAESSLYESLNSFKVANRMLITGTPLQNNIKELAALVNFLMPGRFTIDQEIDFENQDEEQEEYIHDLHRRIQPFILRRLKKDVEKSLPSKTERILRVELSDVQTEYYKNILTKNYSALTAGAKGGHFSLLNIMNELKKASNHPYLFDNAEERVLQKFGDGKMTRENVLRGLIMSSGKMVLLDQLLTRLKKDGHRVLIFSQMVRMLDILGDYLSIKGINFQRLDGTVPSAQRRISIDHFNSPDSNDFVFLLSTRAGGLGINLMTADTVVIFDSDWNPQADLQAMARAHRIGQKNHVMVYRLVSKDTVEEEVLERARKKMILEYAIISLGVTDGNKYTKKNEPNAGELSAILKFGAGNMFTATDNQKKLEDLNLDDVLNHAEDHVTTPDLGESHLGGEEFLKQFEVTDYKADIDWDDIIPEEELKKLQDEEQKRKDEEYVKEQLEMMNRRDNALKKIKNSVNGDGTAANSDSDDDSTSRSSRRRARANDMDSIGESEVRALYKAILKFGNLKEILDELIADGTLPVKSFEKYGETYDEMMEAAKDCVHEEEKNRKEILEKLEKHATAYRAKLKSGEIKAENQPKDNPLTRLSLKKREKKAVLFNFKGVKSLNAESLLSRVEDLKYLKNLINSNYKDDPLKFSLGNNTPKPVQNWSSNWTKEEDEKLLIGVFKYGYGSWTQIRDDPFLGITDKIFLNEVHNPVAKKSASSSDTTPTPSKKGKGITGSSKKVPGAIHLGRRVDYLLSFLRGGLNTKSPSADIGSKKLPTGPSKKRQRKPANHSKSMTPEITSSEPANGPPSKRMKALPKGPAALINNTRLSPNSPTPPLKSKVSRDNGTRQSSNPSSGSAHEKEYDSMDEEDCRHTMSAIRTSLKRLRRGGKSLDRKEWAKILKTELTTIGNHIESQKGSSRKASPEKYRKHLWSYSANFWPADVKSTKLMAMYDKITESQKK

For some of these results: Entries with a potency or affinity are not part of this list.

Protein translocase subunit SecA (Escherichia coli (strain K12)), sequence (P10408 whole entry): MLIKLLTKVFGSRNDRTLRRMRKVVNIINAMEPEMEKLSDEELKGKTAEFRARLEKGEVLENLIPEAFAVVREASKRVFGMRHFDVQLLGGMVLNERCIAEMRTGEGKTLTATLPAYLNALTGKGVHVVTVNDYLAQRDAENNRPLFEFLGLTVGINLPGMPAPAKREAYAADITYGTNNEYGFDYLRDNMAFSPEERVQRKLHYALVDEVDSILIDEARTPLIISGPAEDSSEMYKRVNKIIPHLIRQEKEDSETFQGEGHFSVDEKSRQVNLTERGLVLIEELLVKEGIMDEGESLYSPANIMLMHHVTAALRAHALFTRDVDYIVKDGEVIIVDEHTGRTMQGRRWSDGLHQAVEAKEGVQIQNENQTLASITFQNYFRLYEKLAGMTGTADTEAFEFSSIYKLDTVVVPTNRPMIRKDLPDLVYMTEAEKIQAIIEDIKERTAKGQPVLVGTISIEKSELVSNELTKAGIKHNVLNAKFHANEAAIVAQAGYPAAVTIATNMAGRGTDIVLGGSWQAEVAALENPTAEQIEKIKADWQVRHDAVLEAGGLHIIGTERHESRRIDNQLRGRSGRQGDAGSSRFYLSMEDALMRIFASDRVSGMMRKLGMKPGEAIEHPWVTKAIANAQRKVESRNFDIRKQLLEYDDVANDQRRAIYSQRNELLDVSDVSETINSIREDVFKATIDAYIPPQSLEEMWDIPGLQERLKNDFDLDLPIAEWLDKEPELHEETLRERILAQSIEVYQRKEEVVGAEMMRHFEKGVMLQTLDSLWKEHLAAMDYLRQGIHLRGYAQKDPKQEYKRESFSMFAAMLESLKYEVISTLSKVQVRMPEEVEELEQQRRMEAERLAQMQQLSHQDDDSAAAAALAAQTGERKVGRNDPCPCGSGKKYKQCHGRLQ

As for `Cc1nc(CN(Cc2cccs2)C2CCS(=O)(=O)C2)oc1C` (stereo not drawn), the Percent Effect in assay [1] is -3.68%; in assay [2], 15.8%; in assay [3] it was -1.59%; in assay [4], 1.17%; in the assay on Trypanosoma cruzi it was -3.27%; in assay [5], 2.16%. The Percent Effect in assay [6] is 6.85%; in the assay listed under Homo sapiens, -8.22%; in assay [7], 5.42%; in [8] it was 23.5%; in assay [9] it was 1.43%.

Consider `Cc1cc(CN2CCCC(C)(CO)C2)ccc1F` (stereo not drawn), for which the Percent Effect in [1] is 0.156%; in [2], 5.41%; in assay [3], -7.31%; in assay [4], 1.4%; with Trypanosoma cruzi, 2.05%; in assay [5], 12.2%. In addition, the Percent Effect in assay [6] was 0.0858%; in the assay listed under Homo sapiens it was 5.91%; in assay [7] it was -1.07%; in assay [8], 3.7%; in assay [9], -7.89%.

Take `CCc1nnc2n1CCN(C(=O)c1cc3cc(F)ccc3[nH]1)C2`: the Percent Effect is -3.51% in assay [1]; 0% in assay [2]; 21% in [3]; 11.1% in [4]; 4.68% with Trypanosoma cruzi; -1.78% in assay [5]. Also, the Percent Effect in assay [6] was 2.37%; in the assay filed under Homo sapiens, -24.4%; in assay [7] it was 7.77%; in assay [8], 24.4%; in assay [9], -11.3%.

On to `CC(NC(=O)CCCOc1ccccc1)c1nnc2n1CCCCC2` (stereo not drawn), for which the Percent Effect is -4.14% in assay [1]; 13.5% in [2]; -5.88% in [3]; -2.77% in [4]; 0.0943% in the assay with Trypanosoma cruzi; -5.21% in [5]. Besides, the Percent Effect in assay [6] was 11.3%; in the assay filed under Homo sapiens, 16.3%; in [7], 5.42%; in assay [8], 13.6%; in assay [9] it was -4.16%.

Take `COc1ccc(C(O)CNC(=O)NCc2csc(C)n2)cc1` (stereo not drawn): the Percent Effect in assay [1] was -3.31%; in assay [2], 18.9%; in assay [3], 1.28%; in assay [4], 1.81%; in the assay with Trypanosoma cruzi, 6.41%; in [5], -2.03%. For the same compound, the Percent Effect was 19.6% in [6]; 11.3% in the assay listed under Homo sapiens; 7.92% in assay [7]; -8.54% in assay [8]; -6.16% in assay [9].

On to `Cc1cnc2n1CCN(C)C21CCN(C(=O)CC(C)C)CC1`, for which the Percent Effect in [1] was -2.76%; in [2] it was 8%; in assay [3], 2.31%; in [4], 1.76%; with Trypanosoma cruzi, -5.21%; in assay [5] it was -26.3%. Moreover, the Percent Effect in assay [6] is 8.38%; in the assay listed under Homo sapiens, -3.36%; in [7] it was -1.04%; in [8], 15%; in [9] it was -7.37%.

On to `CC(C)c1cc(NCC(O)c2ccc(F)cc2)n2nccc2n1` (stereo not drawn), for which the Percent Effect in assay [1] is -2.04%; in assay [2] it was 2.7%; in assay [3] it was 10.8%; in [4], 1.77%; with Trypanosoma cruzi, 1.35%; in [5] it was -4.29%. Further, the Percent Effect in assay [6] was found to be 3.97%; in the assay filed under Homo sapiens it was 38.1%; in assay [7], 2.65%; in assay [8] it was 7.32%; in assay [9], 4.86%.

For the compound `CC(CNC(=O)N1CCN(CC(F)F)CC1)Cc1cccs1` (stereo not drawn), the Percent Effect was -7.32% in assay [1]; 2.7% in assay [2]; 3.08% in [3]; 1.71% in [4]; -1.17% in the assay with Trypanosoma cruzi; 2.08% in assay [5]. Further, the Percent Effect in [6] was 6.34%; in the assay listed under Homo sapiens, -5.03%; in [7], 8.91%; in assay [8], 1.22%; in assay [9] it was -2.29%.
